What all share (test): DAPPL (digital affinity profiling via proximity ligation, sequencing); 10 mM Tris-HCl pH 7.5, 50 mM NaCl, 1 mM DTT, 4% glycerol, room temperature, 30 min; GST-TFs on glutathione beads, 16-mer random dsDNA library, 0.1% formaldehyde crosslink after washing; high values mean tight binding
Assay [1] has as its target T1, FLI1 (Homo sapiens, UniProt Q01543 1-452).
T1 sequence: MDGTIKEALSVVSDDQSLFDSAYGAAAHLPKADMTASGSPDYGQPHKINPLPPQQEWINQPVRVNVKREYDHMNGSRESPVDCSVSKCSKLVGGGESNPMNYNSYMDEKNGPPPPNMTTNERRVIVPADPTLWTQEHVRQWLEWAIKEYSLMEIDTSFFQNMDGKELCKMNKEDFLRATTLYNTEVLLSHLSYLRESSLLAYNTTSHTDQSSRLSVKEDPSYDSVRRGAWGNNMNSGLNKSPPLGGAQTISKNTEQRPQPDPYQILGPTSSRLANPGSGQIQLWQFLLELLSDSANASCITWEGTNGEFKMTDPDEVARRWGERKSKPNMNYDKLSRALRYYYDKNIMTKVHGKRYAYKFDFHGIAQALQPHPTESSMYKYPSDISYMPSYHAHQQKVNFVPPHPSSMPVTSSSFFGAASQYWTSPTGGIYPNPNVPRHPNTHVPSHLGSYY
As to conditions: protein: recombinant; tags: N-terminal GST; dsDNA, one strand shown. In outline:
(§1)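 Binding signal is each hexamer's read frequency for a factor divided by its frequency in the tag-only sample. The factors were GST-fused human transcription factors from yeast, captured on glutathione beads, DNA-barcoded and pooled with that sample. Pools were incubated with 200 nmole of a random double-stranded 16-mer DNA library in Tris/NaCl/DTT/glycerol buffer at room temperature for 30 min, then washed, crosslinked with 0.1% formaldehyde, proximity-ligated with BsaI/T4 ligase (1 h, 37 °C), PCR-amplified and sequenced on an Illumina NextSeq500.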

Assay [2] deals with T2, ELK1 (Homo sapiens, UniProt P19419 1-428).
T2 sequence: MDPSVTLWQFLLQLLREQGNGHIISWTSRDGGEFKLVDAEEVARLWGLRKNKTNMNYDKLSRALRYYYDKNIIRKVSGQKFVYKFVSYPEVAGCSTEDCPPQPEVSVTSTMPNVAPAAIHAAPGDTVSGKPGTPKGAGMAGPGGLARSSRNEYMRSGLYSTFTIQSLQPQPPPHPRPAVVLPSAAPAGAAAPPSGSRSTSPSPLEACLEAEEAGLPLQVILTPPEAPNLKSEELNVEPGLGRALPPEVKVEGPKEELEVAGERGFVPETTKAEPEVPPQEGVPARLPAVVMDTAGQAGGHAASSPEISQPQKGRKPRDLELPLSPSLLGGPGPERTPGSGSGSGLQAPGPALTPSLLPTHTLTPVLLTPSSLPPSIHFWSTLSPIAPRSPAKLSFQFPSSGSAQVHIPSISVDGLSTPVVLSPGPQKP
The note with it: protein: recombinant; tags: N-terminal GST; dsDNA, one strand shown. Put shortly: as §1

Assay [3] concerns the target T3, GABPA (Homo sapiens, UniProt Q06546 1-454).
T3 sequence: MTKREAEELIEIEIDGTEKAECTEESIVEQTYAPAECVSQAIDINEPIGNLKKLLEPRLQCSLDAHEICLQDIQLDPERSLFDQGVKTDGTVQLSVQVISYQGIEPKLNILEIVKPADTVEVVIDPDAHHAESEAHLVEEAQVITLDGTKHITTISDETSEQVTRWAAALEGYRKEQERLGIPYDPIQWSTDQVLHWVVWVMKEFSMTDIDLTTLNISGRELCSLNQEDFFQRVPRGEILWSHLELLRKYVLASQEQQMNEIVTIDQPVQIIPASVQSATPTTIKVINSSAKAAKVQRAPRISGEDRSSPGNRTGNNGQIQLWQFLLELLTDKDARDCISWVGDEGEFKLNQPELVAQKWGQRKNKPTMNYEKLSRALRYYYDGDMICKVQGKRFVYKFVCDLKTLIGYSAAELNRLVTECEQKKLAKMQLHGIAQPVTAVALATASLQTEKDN
The note with it: protein: recombinant; tags: N-terminal GST; dsDNA, one strand shown. In outline: as §1

The target in assay [4] is T4, ERG (Homo sapiens, UniProt P11308 1-479).
T4 sequence: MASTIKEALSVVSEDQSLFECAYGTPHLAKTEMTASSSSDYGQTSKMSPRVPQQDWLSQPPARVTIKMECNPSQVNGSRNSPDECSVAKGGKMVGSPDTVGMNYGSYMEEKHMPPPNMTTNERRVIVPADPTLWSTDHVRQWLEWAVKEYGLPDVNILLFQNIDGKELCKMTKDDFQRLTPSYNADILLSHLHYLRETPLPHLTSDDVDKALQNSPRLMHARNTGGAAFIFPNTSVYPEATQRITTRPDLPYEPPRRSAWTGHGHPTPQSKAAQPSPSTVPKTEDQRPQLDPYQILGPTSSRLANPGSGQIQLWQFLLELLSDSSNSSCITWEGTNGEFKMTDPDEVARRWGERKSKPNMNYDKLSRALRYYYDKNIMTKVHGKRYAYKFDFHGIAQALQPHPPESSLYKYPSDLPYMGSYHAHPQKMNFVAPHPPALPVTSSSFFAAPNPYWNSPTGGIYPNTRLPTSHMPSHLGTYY
As to conditions: protein: recombinant; tags: N-terminal GST; dsDNA, one strand shown. In outline: as §1

The target in assay [5] is ELF1 (Homo sapiens, UniProt P32519 1-619). As to conditions: protein: recombinant; tags: N-terminal GST; dsDNA, one strand shown. Put shortly: as §1
Assay [6] addresses T5, EHF (Homo sapiens, UniProt Q9NZC4 1-300).
T5 sequence: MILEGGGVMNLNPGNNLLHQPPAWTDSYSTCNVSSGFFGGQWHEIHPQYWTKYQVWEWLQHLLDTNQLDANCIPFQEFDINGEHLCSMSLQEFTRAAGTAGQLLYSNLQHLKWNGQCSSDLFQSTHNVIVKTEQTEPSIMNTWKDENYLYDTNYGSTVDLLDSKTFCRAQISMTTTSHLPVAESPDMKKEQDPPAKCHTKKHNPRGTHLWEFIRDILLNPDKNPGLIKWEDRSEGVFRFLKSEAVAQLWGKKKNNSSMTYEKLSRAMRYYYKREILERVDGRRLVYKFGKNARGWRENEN
As to conditions: protein: recombinant; tags: N-terminal GST; dsDNA, one strand shown. In outline:
as §1

For assay [7], the target named is SPI1 (Homo sapiens, UniProt P17947 1-270). As to conditions: protein: recombinant; tags: N-terminal GST; dsDNA, one strand shown. In outline: as §1
Assay [8] concerns the target SPIB (Homo sapiens, UniProt Q01892 1-262). The note with it: protein: recombinant; tags: N-terminal GST; dsDNA, one strand shown. Put shortly:
as §1

For assay [9], the target named is T6, ELK3 (Homo sapiens, UniProt P41970 1-407).
T6 sequence: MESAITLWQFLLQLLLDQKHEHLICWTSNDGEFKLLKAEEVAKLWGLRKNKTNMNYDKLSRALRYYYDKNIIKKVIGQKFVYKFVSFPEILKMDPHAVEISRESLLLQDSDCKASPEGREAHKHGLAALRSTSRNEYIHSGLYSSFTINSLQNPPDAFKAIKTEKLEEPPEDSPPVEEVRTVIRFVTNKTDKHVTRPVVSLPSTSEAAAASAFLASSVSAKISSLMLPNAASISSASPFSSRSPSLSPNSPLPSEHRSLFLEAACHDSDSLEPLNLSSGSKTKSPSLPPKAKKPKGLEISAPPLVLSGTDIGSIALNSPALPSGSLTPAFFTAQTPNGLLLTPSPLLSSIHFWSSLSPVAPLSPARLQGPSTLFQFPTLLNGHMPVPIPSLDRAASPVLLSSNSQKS
The note with it: protein: recombinant; tags: N-terminal GST; dsDNA, one strand shown. Put shortly: as §1

In assay [10] the target is T7, FEV (Homo sapiens, UniProt Q99581 1-238).
T7 sequence: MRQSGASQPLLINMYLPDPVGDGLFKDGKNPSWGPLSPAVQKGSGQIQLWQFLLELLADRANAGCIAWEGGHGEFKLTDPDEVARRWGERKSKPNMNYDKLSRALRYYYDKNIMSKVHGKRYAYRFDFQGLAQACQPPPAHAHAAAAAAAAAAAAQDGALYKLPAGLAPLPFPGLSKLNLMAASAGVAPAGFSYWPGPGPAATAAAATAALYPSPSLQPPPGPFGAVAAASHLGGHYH
The note with it: protein: recombinant; tags: N-terminal GST; dsDNA, one strand shown. Put shortly:
as §1

The target in assay [11] is ETV5 (Homo sapiens, UniProt P41161 1-510). As to conditions: protein: recombinant; tags: N-terminal GST; dsDNA, one strand shown. In outline: as §1
Assay [12] deals with HSF1 (Homo sapiens, UniProt Q00613 1-529). As to conditions: protein: recombinant; tags: N-terminal GST; chain copies: 3; dsDNA, one strand shown. Put shortly:
as §1

For assay [13], the target named is T8, SPIC (Homo sapiens, UniProt Q8N5J4 1-248).
T8 sequence: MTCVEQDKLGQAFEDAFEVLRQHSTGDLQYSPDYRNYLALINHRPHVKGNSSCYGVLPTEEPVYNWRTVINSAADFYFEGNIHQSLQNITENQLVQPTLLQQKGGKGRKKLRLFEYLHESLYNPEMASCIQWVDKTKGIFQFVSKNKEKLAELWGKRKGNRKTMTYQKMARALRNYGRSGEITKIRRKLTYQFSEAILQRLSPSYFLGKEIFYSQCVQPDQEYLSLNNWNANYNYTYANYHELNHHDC
The note with it: protein: recombinant; tags: N-terminal GST; dsDNA, one strand shown. In outline: as §1

The target of assay [14] is ELF4 (Homo sapiens, UniProt Q99607 1-663). As to conditions: protein: recombinant; tags: N-terminal GST; dsDNA, one strand shown. Put shortly:
as §1

Assay [15] addresses T9, ELK4 (Homo sapiens, UniProt P28324-2 1-405).
T9 sequence: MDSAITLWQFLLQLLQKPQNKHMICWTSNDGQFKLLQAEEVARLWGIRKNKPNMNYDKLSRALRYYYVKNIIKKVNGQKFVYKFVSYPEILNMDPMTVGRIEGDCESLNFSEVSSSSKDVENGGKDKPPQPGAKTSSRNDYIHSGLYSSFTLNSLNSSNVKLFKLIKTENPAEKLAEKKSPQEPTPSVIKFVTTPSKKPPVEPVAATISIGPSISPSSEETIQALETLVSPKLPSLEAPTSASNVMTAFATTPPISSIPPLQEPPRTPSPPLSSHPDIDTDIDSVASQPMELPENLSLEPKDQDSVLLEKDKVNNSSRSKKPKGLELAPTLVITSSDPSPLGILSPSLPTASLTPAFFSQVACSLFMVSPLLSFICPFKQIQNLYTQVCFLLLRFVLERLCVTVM
The note with it: protein: recombinant; tags: N-terminal GST; dsDNA, one strand shown. In outline: as §1

Assay [16] has as its target T10, ELF3 (Homo sapiens, UniProt P78545 1-371).
T10 sequence: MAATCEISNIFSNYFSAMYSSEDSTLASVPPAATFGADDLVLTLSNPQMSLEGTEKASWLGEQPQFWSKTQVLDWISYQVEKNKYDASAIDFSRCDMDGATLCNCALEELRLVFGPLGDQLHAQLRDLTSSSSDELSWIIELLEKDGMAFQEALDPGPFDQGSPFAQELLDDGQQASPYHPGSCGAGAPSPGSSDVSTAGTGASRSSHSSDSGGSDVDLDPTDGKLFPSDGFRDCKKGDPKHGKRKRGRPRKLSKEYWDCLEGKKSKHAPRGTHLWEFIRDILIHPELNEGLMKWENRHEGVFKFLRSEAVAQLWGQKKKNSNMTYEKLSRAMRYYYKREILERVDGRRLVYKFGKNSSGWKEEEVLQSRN
The note with it: protein: recombinant; tags: N-terminal GST; dsDNA, one strand shown. Put shortly:
as §1

The target in assay [17] is CRX (Homo sapiens, UniProt O43186 1-299). As to conditions: protein: recombinant; tags: N-terminal GST; dsDNA, one strand shown. Put shortly:
as §1

Assay [18] deals with ETV1 (Homo sapiens, UniProt P50549 1-477). The note with it: protein: recombinant; tags: N-terminal GST; dsDNA, one strand shown. In outline: as §1
Sequence of ETV1 (P50549 whole entry): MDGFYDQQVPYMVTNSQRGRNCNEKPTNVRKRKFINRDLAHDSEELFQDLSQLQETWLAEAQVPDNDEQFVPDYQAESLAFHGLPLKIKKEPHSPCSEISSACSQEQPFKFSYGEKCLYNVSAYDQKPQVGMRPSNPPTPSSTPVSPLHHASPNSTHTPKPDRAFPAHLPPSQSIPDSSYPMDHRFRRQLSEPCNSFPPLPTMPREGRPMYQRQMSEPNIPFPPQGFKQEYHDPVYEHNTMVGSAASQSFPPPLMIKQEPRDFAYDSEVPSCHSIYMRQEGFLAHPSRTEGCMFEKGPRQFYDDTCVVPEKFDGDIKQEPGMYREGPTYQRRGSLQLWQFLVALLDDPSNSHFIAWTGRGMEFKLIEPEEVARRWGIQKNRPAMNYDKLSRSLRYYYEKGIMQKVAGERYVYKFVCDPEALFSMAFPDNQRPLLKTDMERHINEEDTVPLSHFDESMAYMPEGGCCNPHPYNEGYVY

Sequence of ELF4 (Q99607 whole entry): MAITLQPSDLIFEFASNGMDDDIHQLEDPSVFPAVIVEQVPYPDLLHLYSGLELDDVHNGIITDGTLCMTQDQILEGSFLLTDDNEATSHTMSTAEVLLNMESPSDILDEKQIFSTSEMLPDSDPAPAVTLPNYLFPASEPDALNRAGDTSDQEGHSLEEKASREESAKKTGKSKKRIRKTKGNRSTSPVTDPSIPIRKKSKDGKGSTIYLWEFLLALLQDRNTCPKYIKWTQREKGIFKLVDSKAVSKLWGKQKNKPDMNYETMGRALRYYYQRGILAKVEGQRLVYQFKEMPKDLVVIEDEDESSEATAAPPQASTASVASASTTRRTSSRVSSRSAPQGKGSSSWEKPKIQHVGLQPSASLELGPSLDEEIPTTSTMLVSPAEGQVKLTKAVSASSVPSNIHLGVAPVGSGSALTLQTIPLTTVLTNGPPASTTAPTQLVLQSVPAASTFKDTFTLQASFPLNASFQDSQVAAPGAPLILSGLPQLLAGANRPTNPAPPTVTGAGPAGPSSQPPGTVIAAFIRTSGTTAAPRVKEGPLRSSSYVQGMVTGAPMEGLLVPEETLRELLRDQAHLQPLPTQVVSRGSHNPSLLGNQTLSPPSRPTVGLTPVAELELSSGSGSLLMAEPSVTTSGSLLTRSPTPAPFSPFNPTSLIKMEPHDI
Sequence of ELF1 (P32519 whole entry): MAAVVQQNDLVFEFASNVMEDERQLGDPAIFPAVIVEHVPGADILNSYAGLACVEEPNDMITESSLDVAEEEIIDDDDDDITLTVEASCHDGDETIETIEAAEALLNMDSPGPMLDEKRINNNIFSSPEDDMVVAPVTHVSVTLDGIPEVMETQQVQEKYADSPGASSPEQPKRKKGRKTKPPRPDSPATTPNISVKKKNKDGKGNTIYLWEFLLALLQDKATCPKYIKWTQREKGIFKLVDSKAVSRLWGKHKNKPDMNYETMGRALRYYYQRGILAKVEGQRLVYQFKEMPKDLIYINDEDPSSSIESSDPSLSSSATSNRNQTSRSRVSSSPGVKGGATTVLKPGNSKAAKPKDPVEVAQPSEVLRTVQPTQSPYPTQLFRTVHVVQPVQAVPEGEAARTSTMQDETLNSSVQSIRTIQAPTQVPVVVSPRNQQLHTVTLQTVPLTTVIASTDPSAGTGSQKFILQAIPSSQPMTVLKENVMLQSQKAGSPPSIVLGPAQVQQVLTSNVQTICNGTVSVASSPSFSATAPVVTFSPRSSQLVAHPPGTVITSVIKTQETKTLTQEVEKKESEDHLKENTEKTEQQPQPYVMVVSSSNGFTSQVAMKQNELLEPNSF
Sequence of ETV5 (P41161 whole entry): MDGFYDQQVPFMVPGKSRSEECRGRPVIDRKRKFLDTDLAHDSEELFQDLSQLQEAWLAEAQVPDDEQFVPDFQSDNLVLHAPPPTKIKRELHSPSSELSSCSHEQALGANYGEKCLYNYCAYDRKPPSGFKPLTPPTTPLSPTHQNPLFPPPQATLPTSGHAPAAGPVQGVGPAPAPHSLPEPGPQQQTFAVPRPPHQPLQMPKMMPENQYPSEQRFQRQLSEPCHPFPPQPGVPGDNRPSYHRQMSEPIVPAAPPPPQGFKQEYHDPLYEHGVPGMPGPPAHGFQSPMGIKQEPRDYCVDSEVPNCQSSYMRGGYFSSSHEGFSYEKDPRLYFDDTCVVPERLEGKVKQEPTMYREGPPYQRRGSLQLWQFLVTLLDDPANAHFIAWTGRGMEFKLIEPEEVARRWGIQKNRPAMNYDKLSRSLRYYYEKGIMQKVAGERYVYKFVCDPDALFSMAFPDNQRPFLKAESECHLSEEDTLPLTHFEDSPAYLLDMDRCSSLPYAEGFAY
Sequence of SPIB (Q01892 whole entry): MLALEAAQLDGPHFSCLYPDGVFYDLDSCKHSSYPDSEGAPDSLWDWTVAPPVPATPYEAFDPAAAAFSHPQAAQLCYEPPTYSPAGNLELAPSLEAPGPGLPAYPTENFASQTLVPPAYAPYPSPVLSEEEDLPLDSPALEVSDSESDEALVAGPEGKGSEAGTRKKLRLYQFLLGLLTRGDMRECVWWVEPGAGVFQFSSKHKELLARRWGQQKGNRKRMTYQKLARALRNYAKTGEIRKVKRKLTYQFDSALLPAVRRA
Sequence of HSF1 (Q00613 whole entry): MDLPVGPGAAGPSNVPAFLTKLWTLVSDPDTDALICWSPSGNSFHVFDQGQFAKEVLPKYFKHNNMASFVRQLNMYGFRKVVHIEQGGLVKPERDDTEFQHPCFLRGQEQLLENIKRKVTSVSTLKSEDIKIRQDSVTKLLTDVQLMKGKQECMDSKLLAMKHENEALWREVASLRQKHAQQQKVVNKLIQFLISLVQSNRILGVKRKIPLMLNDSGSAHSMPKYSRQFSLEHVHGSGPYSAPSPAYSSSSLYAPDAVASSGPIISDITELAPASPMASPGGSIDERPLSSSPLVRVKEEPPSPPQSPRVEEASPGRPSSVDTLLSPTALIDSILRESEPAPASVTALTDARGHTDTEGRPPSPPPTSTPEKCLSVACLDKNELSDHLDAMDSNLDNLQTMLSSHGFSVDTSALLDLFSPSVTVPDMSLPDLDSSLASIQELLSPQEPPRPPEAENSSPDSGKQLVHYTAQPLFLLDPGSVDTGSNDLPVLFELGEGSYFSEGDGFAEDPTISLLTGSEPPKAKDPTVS
Sequence of CRX (O43186 whole entry): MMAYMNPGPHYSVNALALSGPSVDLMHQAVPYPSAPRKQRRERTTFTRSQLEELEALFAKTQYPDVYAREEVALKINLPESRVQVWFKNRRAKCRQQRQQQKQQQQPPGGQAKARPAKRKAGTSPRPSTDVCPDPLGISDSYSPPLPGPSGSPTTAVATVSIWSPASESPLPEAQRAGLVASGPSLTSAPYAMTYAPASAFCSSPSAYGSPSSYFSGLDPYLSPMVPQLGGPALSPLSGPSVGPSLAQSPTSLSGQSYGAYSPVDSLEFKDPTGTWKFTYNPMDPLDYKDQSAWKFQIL

For the sequence ACTAAG, the binding signal in assay [1] was 1.04 fold enrichment (6-mer frequency, TF over GST control); in [2], 1.08 fold enrichment (6-mer frequency, TF over GST control); in [3], 1.11 fold enrichment (6-mer frequency, TF over GST control); in assay [4], 1.02 fold enrichment (6-mer frequency, TF over GST control); in assay [5], 1.04 fold enrichment (6-mer frequency, TF over GST control); in [6], 1.15 fold enrichment (6-mer frequency, TF over GST control). In addition, the binding signal in assay [7] was 1.12 fold enrichment (6-mer frequency, TF over GST control); in assay [8] it was 1.14 fold enrichment (6-mer frequency, TF over GST control); in [9], 1.07 fold enrichment (6-mer frequency, TF over GST control); in [10] it was 1.02 fold enrichment (6-mer frequency, TF over GST control); in [11] it was 1.04 fold enrichment (6-mer frequency, TF over GST control); in assay [12], 1.32 fold enrichment (6-mer frequency, TF over GST control). Besides, the binding signal in assay [13] was 1.19 fold enrichment (6-mer frequency, TF over GST control); in assay [14], 1.1 fold enrichment (6-mer frequency, TF over GST control); in assay [15], 1.02 fold enrichment (6-mer frequency, TF over GST control); in assay [16], 1.11 fold enrichment (6-mer frequency, TF over GST control); in assay [17], 1.76 fold enrichment (6-mer frequency, TF over GST control); in [18], 1.15 fold enrichment (6-mer frequency, TF over GST control).
